Results: PubChem BioAssay (Tox21)
Results filed as inconclusive are left out. Calls of active or inactive are those of the source. Unless noted, calls follow the shape of the dose curve; as a rule, active = well fitted curve in the direction sought with a large enough effect in the repeat runs; inconclusive = weak or mixed curves; inactive = no such curve, though single readings can be large; an effect the other way counts as inactive or inconclusive.

Legend:
[1] = qHTS assay to identify small molecule agonists of the peroxisome proliferator-activated receptor delta (PPARd) signaling pathway - cell viability counter screen (AID 743211); also: nearly all actives have a fitted effect of over 55% in size
Outline: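 qHTS cell viability: PPARd-bla HEK293H; 17 h cpd, 37C; CellTiter-Glo, luminescence at 30 min RT.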

[2] = biological target: Peroxisome proliferator-activated receptor delta (Homo sapiens) (UniProt Q03181); assay: qHTS assay to identify small molecule agonists of the peroxisome proliferator-activated receptor delta (PPARd) signaling pathway (AID 743212; calls by dose curve)
Chain of Peroxisome proliferator-activated receptor delta (Homo sapiens) (Q03181 whole entry, looked up): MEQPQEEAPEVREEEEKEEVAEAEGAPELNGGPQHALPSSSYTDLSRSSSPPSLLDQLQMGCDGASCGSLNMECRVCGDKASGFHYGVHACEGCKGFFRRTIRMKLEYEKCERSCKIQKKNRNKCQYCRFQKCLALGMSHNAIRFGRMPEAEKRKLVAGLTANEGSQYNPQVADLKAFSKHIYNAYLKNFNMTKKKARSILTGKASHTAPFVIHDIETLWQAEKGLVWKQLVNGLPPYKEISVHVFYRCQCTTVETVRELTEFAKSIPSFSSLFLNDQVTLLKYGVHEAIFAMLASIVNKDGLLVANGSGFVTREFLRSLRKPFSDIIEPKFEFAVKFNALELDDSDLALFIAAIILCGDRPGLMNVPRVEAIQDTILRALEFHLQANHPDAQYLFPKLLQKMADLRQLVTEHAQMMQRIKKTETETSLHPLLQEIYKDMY
Outline: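 A PPARd-bla HEK293H line with beta-lactamase under an Upstream Activator Sequence is treated with compounds at 37 C. Substrate loading for 2 h at room temperature precedes the fluorescence measurement.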

[3] = qHTS assay to identify small molecule antagonists of the peroxisome proliferator-activated receptor delta (PPARd) signaling pathway - cell viability counter screen (AID 743213); also: nearly all actives have a fitted effect of over 50% in size
Outline: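 PPARd-bla HEK293H cells (3000/well) got compound plus 300 nM L165041 agonist for 17 h at 37 C. Viability in the same wells came from CellTiter-Glo luminescence after 30 min at room temperature.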

[4] = biological target: Peroxisome proliferator-activated receptor delta (Homo sapiens) (UniProt Q03181); assay: qHTS assay to identify small molecule antagonists of the peroxisome proliferator-activated receptor delta (PPARd) signaling pathway (AID 743215; active = well fitted inhibition curve with a large enough effect in the signal ratio in the repeat runs, not every such curve was filed as active; the % refers to the signal ratio;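 also: cells stimulated with agonist L165041 at 300 nM final during compound exposure; series mostly up to about 62 µM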)
Outline: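 With L165041 present at 300 nM final, compounds were incubated 17 h at 37 C on PPARd UAS-bla HEK293H cells. A FRET-based beta-lactamase substrate was then applied for 2 h at room temperature and fluorescence intensity recorded.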

[5] = biological target: Bile acid receptor (Homo sapiens) (UniProt Q96RI1); assay: qHTS assay to identify small molecule antagonists of the farnesoid-X-receptor (FXR) signaling pathway (AID 743217; active = well fitted inhibition curve with a large enough effect in the signal ratio in the repeat runs, not every such curve was filed as active; the % refers to the signal ratio)
Chain of Bile acid receptor (Homo sapiens) (Q96RI1 whole entry, looked up): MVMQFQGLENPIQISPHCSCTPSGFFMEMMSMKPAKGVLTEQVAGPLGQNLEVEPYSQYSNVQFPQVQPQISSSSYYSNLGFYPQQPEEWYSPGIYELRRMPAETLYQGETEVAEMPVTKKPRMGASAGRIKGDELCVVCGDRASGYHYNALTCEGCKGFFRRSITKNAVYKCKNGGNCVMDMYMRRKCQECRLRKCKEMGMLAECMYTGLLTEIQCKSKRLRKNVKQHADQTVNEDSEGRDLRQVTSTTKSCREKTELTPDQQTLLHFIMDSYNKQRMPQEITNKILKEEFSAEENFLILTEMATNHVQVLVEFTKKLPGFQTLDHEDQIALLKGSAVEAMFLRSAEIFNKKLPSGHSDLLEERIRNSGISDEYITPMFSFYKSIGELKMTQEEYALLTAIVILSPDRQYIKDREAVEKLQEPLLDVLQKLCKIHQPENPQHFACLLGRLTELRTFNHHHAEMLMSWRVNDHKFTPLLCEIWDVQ
Outline: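 In this cell-based antagonist screen, inhibition of CDCA-driven (50 uM final) UAS-beta-lactamase expression in HEK 293T cells was measured by FRET fluorescence following 16 h compound exposure at 37 °C.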

[6] = qHTS assay to identify small molecule agonists of the farnesoid-X-receptor (FXR) signaling pathway - cell viability counter screen (AID 743218); also: nearly all actives have a fitted effect of over 45% in size
Outline: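 After 16 h at 37 C with test compounds, FXR-bla HEK 293T cells were given LiveBLAzer B/G substrate for 2 h at RT and then CellTiter-Glo; luminescence was taken after 30 min.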

[7] = biological target: Bile acid receptor (Homo sapiens) (UniProt Q96RI1); assay: qHTS assay to identify small molecule agonists of the farnesoid-X-receptor (FXR) signaling pathway (AID 743220; active = well fitted activation curve with a large enough effect in the signal ratio in the repeat runs, not every such curve was filed as active; the % refers to the signal ratio)
Outline: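 Beta-lactamase reporter under UAS control in GeneBLAzer FXR HEK 293T cells (5000/well) measured with LiveBLAzer FRET substrate after 2 h at room temperature. Compound exposure lasted 16 h at 37C.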

[8] = qHTS assay to identify small molecule antagonists of the farnesoid-X-receptor (FXR) signaling pathway - cell viability counter screen (AID 743221; active = well fitted cell-killing curve with a large enough effect in the repeat runs, not every such curve was filed as active; also: nearly all actives have a fitted effect of over 50% in size)
Outline: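 After a 5 h settling period, FXR-bla HEK 293T cells receive compound and chenodeoxycholic acid (50 uM final) and incubate 16 h at 37 C; CellTiter-Glo luminescence, read after 30 min at room temperature, reports cell viability.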

[9] = biological target: Vitamin D3 receptor (Homo sapiens) (UniProt P11473); assay: qHTS assay to identify small molecule agonists of the vitamin D receptor (VDR) signaling pathway (AID 743222; calls by dose curve)
Chain of Vitamin D3 receptor (Homo sapiens) (P11473 whole entry, looked up): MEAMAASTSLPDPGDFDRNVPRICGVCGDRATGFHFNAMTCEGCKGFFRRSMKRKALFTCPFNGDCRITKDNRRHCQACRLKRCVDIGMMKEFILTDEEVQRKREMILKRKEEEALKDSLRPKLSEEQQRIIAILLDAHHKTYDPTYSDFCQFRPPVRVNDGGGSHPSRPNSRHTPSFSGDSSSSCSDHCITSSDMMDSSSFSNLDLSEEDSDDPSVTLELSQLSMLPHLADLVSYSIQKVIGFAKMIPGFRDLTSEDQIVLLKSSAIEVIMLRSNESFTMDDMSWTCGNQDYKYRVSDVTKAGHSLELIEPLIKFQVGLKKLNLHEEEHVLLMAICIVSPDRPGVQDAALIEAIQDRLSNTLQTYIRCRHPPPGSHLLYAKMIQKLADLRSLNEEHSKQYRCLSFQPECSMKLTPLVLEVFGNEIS
Outline: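 VDR-bla cells were seeded, left 4 h, treated with compounds in DMSO for 16 h, incubated 2 h at RT with B/G FRET substrate, and read for fluorescence.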

[10] = biological target: Vitamin D3 receptor (Homo sapiens) (UniProt P11473); assay: qHTS assay to identify small molecule antagonists of the vitamin D receptor (VDR) signaling pathway (AID 743223; active = well fitted inhibition curve with a large enough effect in the signal ratio in the repeat runs, not every such curve was filed as active; the % refers to the signal ratio)
Outline: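 Reporter line VDR-bla; stimulus 1alpha,25-(OH)2 vitamin D3, 3 nM final; compound co-addition, 16 h 37C/5% CO2; LiveBLAzer B/G substrate 2 h RT; fluorescence intensity.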

Measured: Potency

CC(O)CN1CCN(CC(=O)[O-])CCN(CC(=O)[O-])CCN(CC(=O)[O-])CC1.[Gd+3] (stereo unspecified)
inactive: all assays above

O=C1NC(=O)C(=O)C(=O)N1
not listed: [9]
inactive: all other assays above

CCCC[N+]1(C)[C@@H]2CC(OC(=O)[C@H](CO)c3ccccc3)C[C@H]1[C@@H]1O[C@@H]12 (stereo partly specified)
not listed: [9] | [10]
inactive: all other assays above

C=C(C)C(=O)OCCCCOC(=O)C(=C)C
not listed: [5] | [7] | [10]
inactive: all other assays above

C1CS1
inactive: [1] | [2] | [3] | [4] | [6] | [8]

COC1CC(=C(c2cccs2)c2cccs2)C[N+](C)(C)C1 (stereo unspecified)
inactive: all assays above

CCCCC(CC)COC(=O)c1c(Br)c(Br)c(Br)c(Br)c1C(=O)OCC(CC)CCCC (stereo unspecified)
inactive: all assays above

CCOP(=O)(O)C(N)=O
inactive: all assays above

CC(C)(C)N(NC(=O)c1ccc(Cl)cc1)C(=O)c1ccccc1
not listed: [7]
inactive: all other assays above

CN(C)C(=O)Nc1cccc(OC(=O)NC(C)(C)C)c1
inactive: [1] | [2] | [3] | [4] | [6] | [8]

CC(C)[C@@H](C(=O)O[C@@H](C#N)c1cccc(Oc2ccccc2)c1)c1ccc(Cl)cc1
inactive: [1] | [2] | [3] | [4] | [6] | [8]

SCc1ccccc1
inactive: all assays above

CCC[N+](CCC)(CCC)CCC
inactive: [1] | [2] | [3] | [4] | [6] | [8]

CCCN(CCC)c1c([N+](=O)[O-])cc(C(C)C)cc1[N+](=O)[O-]
not listed: [5] | [7]
inactive: all other assays above

C[C@H]1[C@@H]2Cc3ccc(O)cc3[C@@]1(C)CCN2C
not listed: [10]
inactive: all other assays above

CCCCC#N
inactive: [1] | [2] | [3] | [4] | [6] | [8]

CCCCCCCCCCCCN(C)C
not listed: [9]
inactive: all other assays above

C#CC(O)(C=CCl)CC (stereo unspecified)
not listed: [6] | [9]
inactive: all other assays above

CCCCCl
not listed: [8] | [10]
inactive: all other assays above

C[N+]1(CCF)[C@@H]2CC[C@H]1CC(OC(=O)C(O)(c1ccccc1)c1ccccc1)C2 (stereo partly specified)
not listed: [6]
inactive: all other assays above

CC1(C)CC(=O)CC(C)(C)N1[O]
not listed: [6]
inactive: all other assays above

OCCSSCCO
not listed: [9] | [10]
inactive: all other assays above

Cc1nc(N(C)C)nc(OC(=O)N(C)C)c1C
inactive: all assays above

OCC1CO1 (stereo unspecified)
inactive: all assays above

CC[N+]1(CCOC(=O)C(O)(c2ccccc2)c2ccccc2)CCCCC1
inactive: all assays above
